Data from ChEMBL document CHEMBL5606458, “ASAP - ZIKV NS2B-NS3 protease fluorescence single point” (2024).
The whole screen tested about 2,700 compounds, of which about 160 (5.9%) showed an effect of 50% or more. Shown is part of a subset that was picked to be rich in strong results.

Biological target: Nonstructural protein 3 (Zika virus) (UniProt A0A024AXB9)
[1] = PRVABC59, Concentration 198.0 uM, Number of replicates 2.0, Standard deviation 0.06482927085509294 %

Nonstructural protein 3 (Zika virus), sequence (A0A024AXB9 as listed by the source): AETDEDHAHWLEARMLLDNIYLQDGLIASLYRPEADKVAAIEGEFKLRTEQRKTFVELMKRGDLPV

`c1ccc2c([C@H]3CCN(C[C@H]4CCCOC4)C3)c[nH]c2c1` gave an inhibition (PRVABC59, Concentration 49.5 uM, Number of replicates 2.0, Standard deviation 0.2718923543168702 %) of 3%, an inhibition (PRVABC59, Concentration 99.01 uM, Number of replicates 2.0, Standard deviation 1.3138002130824364 %) of 7.93% and an inhibition (PRVABC59, Concentration 198.0 uM, Number of replicates 2.0, Standard deviation 0.8779424567170888 %) of 17.5%.

`CCn1ccnc(N2CC[C@H](c3c[nH]c4ccccc34)C2)c1=O` showed an inhibition (PRVABC59, Concentration 49.5 uM, Number of replicates 2.0, Standard deviation 0.8076182483405395 %) of 8.04%, an inhibition (PRVABC59, Concentration 99.01 uM, Number of replicates 2.0, Standard deviation 0.7356695318349864 %) of 17.6% and an inhibition (PRVABC59, Concentration 198.0 uM, Number of replicates 2.0, Standard deviation 0.07734519898888803 %) of 32.1%.

With `NS(=O)(=O)c1ccc(C2CCN(Cc3c[nH]c4ccccc34)CC2)cc1` the inhibition (PRVABC59, Concentration 49.5 uM, Number of replicates 2.0, Standard deviation 0.10609946491696037 %) was 65%, the inhibition (PRVABC59, Concentration 99.01 uM, Number of replicates 2.0, Standard deviation 0.029644407368622425 %) was 80.2% and the inhibition (PRVABC59, Concentration 198.0 uM, Number of replicates 2.0, Standard deviation 0.031203503588737417 %) was 89.2%.

Work on `OC1CCN(Cc2c[nH]c3ccccc23)CC1` yielded an inhibition (PRVABC59, Concentration 49.5 uM, Number of replicates 2.0, Standard deviation 2.7698787458435845 %) of 5.44%, an inhibition (PRVABC59, Concentration 99.01 uM, Number of replicates 2.0, Standard deviation 2.6829105784026894 %) of 11.6% and an inhibition (PRVABC59, Concentration 198.0 uM, Number of replicates 2.0, Standard deviation 2.633683059341965 %) of 21.9%.

In the case of `c1ccc2c(CN3CCCCC3)c[nH]c2c1`, the inhibition (PRVABC59, Concentration 49.5 uM, Number of replicates 2.0, Standard deviation 0.27567478108963184 %) is reported as 10.6%, the inhibition (PRVABC59, Concentration 99.01 uM, Number of replicates 2.0, Standard deviation 0.4102311237715717 %) is reported as 22.8% and the inhibition (PRVABC59, Concentration 198.0 uM, Number of replicates 2.0, Standard deviation 0.3445953308233743 %) is reported as 38%.

`c1ccc(C2CCN(Cc3c[nH]c4ccccc34)CC2)nc1` was tested, and the inhibition (PRVABC59, Concentration 49.5 uM, Number of replicates 2.0, Standard deviation 1.1072658196883798 %) was 59.8%, the inhibition (PRVABC59, Concentration 99.01 uM, Number of replicates 2.0, Standard deviation 0.7753455634987777 %) was 75.2% and the inhibition (PRVABC59, Concentration 198.0 uM, Number of replicates 2.0, Standard deviation 0.5497459588871212 %) was 86%.

Work on `OCc1cc(C2CCN(Cc3c[nH]c4ccccc34)CC2)no1` yielded an inhibition (PRVABC59, Concentration 49.5 uM, Number of replicates 2.0, Standard deviation 0.29821086957580095 %) of 48.5%, an inhibition (PRVABC59, Concentration 99.01 uM, Number of replicates 2.0, Standard deviation 0.4460202044782944 %) of 64.3% and an inhibition (PRVABC59, Concentration 198.0 uM, Number of replicates 2.0, Standard deviation 0.7494127761974186 %) of 75.2%.

With `O=C(O)c1ccc(C2CCN(Cc3c[nH]c4ccccc34)CC2)cc1` the inhibition (PRVABC59, Concentration 49.5 uM, Number of replicates 2.0, Standard deviation 0.6949576992221913 %) was 10.8%, the inhibition (PRVABC59, Concentration 99.01 uM, Number of replicates 2.0, Standard deviation 0.3163616627681085 %) was 22.8% and the inhibition (PRVABC59, Concentration 198.0 uM, Number of replicates 2.0, Standard deviation 0.22041520507002849 %) was 37.7%.

`CCC1CCN(Cc2c[nH]c3ccccc23)CC1` was tested, and the inhibition (PRVABC59, Concentration 49.5 uM, Number of replicates 2.0, Standard deviation 2.1085872748623196 %) was 21.4%, the inhibition (PRVABC59, Concentration 99.01 uM, Number of replicates 2.0, Standard deviation 0.9763502903682051 %) was 37.3% and the inhibition (PRVABC59, Concentration 198.0 uM, Number of replicates 2.0, Standard deviation 0.045944785323907715 %) was 55.2%.

With `O=C1NCc2ccccc2C12CCNCC2` the inhibition (PRVABC59, Concentration 49.5 uM, Number of replicates 2.0, Standard deviation 1.3304043012280913 %) was 0.782%, the inhibition (PRVABC59, Concentration 99.01 uM, Number of replicates 2.0, Standard deviation 0.8986974193851874 %) was 2.65% and the inhibition (PRVABC59, Concentration 198.0 uM, Number of replicates 2.0, Standard deviation 5.074631109254522 %) was 2.34%.

For `CCn1ccnc(N2CC[C@H](C(C)(C)C)C2)c1=O`, the inhibition (PRVABC59, Concentration 49.5 uM, Number of replicates 2.0, Standard deviation 2.222905543826298 %) was 4.07%, the inhibition (PRVABC59, Concentration 99.01 uM, Number of replicates 2.0, Standard deviation 1.7617429882024038 %) was 10.1% and the inhibition (PRVABC59, Concentration 198.0 uM, Number of replicates 2.0, Standard deviation 1.0233659428190776 %) was 20.1%.

For `COc1cccc(C2CCN(Cc3c[nH]c4ccccc34)CC2)c1`, the inhibition (PRVABC59, Concentration 49.5 uM, Number of replicates 2.0, Standard deviation 0.042125269324456455 %) was 39.6%, the inhibition (PRVABC59, Concentration 99.01 uM, Number of replicates 2.0, Standard deviation 0.10921765735719036 %) was 56.3% and the inhibition (PRVABC59, Concentration 198.0 uM, Number of replicates 2.0, Standard deviation 0.2075162463769664 %) was 67.5%.

Work on `COC[C@@H](C)CN1CC[C@H](c2c[nH]c3ccccc23)C1` yielded an inhibition (PRVABC59, Concentration 49.5 uM, Number of replicates 2.0, Standard deviation 1.4380791310486918 %) of 4.02%, an inhibition (PRVABC59, Concentration 99.01 uM, Number of replicates 2.0, Standard deviation 1.4278249713933853 %) of 8.28% and an inhibition (PRVABC59, Concentration 198.0 uM, Number of replicates 2.0, Standard deviation 1.555996909462895 %) of 14.7%.

For `c1ccc2c(CN3CCC(c4cnco4)CC3)c[nH]c2c1`, the inhibition (PRVABC59, Concentration 49.5 uM, Number of replicates 2.0, Standard deviation 0.1050178081967768 %) was 41.5%, the inhibition (PRVABC59, Concentration 99.01 uM, Number of replicates 2.0, Standard deviation 0.24613759530362114 %) was 59.4% and the inhibition (PRVABC59, Concentration 198.0 uM, Number of replicates 2.0, Standard deviation 0.2970051325336013 %) was 74.9%.

In the case of `c1ccc2c(CN3CCC(c4ccn[nH]4)CC3)c[nH]c2c1`, the inhibition (PRVABC59, Concentration 49.5 uM, Number of replicates 2.0, Standard deviation 1.3620998271263447 %) is reported as 41.5%, the inhibition (PRVABC59, Concentration 99.01 uM, Number of replicates 2.0, Standard deviation 0.5632518321987402 %) is reported as 58.4% and the inhibition (PRVABC59, Concentration 198.0 uM, Number of replicates 2.0, Standard deviation 0.6599886276000965 %) is reported as 73.5%.

`c1cnc(C2CCN(Cc3c[nH]c4ccccc34)CC2)nc1` gave an inhibition (PRVABC59, Concentration 49.5 uM, Number of replicates 2.0, Standard deviation 0.6038611636759568 %) of 44.9%, an inhibition (PRVABC59, Concentration 99.01 uM, Number of replicates 2.0, Standard deviation 0.27239407040154384 %) of 62.7% and an inhibition (PRVABC59, Concentration 198.0 uM, Number of replicates 2.0, Standard deviation 0.2641885847586549 %) of 77.4%.

For `c1cncc(C2CCN(Cc3c[nH]c4ccccc34)CC2)c1`, the inhibition (PRVABC59, Concentration 49.5 uM, Number of replicates 2.0, Standard deviation 0.34229175267116285 %) was 61.9%, the inhibition (PRVABC59, Concentration 99.01 uM, Number of replicates 2.0, Standard deviation 0.300803069346615 %) was 77.1% and the inhibition [1] was 87.7%.

Work on `c1ccc(COC2CCN(Cc3c[nH]c4ccccc34)CC2)cc1` yielded an inhibition (PRVABC59, Concentration 49.5 uM, Number of replicates 2.0, Standard deviation 2.313702836748105 %) of 23.5%, an inhibition (PRVABC59, Concentration 99.01 uM, Number of replicates 2.0, Standard deviation 1.2274106375778986 %) of 39.6% and an inhibition (PRVABC59, Concentration 198.0 uM, Number of replicates 2.0, Standard deviation 0.262548566589399 %) of 58.3%.

With `N#CC1(c2ccccc2)CCN(Cc2c[nH]c3ccccc23)CC1` the inhibition (PRVABC59, Concentration 49.5 uM, Number of replicates 2.0, Standard deviation 0.4200874171769353 %) was 32%, the inhibition (PRVABC59, Concentration 99.01 uM, Number of replicates 2.0, Standard deviation 0.32673315924966934 %) was 34.4% and the inhibition [1] was 32.8%.

In the case of `OC1(c2ccccc2)CCN(Cc2c[nH]c3ccccc23)CC1`, the inhibition (PRVABC59, Concentration 49.5 uM, Number of replicates 2.0, Standard deviation 0.6104232594017089 %) is reported as 13%, the inhibition (PRVABC59, Concentration 99.01 uM, Number of replicates 2.0, Standard deviation 0.9927585642556782 %) is reported as 22.8% and the inhibition (PRVABC59, Concentration 198.0 uM, Number of replicates 2.0, Standard deviation 2.2070409642846154 %) is reported as 34.8%.

With `Cn1nccc1C1CCN(Cc2c[nH]c3ccccc23)CC1` the inhibition (PRVABC59, Concentration 49.5 uM, Number of replicates 2.0, Standard deviation 1.4229504354820093 %) was 24.6%, the inhibition (PRVABC59, Concentration 99.01 uM, Number of replicates 2.0, Standard deviation 1.2388422115932054 %) was 38.2% and the inhibition (PRVABC59, Concentration 198.0 uM, Number of replicates 2.0, Standard deviation 1.0765748217775348 %) was 55.9%.
